Results from ChEMBL document CHEMBL3988442, “University of Dundee, Small-Polar-MMV Screening Library” (2021).

Key:
[1] = biological target: T1, Aspartate--tRNA(Asp/Asn) ligase (Mycobacterium tuberculosis (strain ATCC 25618 / H37Rv)) (UniProt P9WFW3); experiment: Assay for Asp RNA synthetase-1 from Mycobacterium tuberculosis; type: functional; design: scale not given: direction of the effect not stated beside the values; conditions: 30 µM; also: in the data most compounds retested in dose-response had high values
T1 sequence (whole entry): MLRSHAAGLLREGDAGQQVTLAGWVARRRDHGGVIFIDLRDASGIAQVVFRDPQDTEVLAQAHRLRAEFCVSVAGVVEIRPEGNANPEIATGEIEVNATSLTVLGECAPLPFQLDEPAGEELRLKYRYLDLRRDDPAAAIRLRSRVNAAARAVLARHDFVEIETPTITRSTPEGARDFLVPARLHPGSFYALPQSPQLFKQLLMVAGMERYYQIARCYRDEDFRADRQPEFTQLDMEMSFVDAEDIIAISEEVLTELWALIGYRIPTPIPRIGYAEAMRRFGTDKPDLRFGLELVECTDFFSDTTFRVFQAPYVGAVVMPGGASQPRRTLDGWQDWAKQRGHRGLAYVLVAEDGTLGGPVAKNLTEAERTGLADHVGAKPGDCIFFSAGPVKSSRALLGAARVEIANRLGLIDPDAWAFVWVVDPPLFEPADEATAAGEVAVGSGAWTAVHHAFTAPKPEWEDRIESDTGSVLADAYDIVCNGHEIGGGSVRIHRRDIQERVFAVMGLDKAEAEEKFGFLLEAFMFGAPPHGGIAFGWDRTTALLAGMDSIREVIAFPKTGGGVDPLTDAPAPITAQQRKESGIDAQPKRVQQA

[2] = biological target: Shiga toxin 2 (Escherichia coli O157:H7) (UniProt P09385+P09386); experiment: E. coli 0.157:H7 Shiga Toxin SOP - stx2 screening assay; type: functional; design: scale not given: direction of the effect not stated beside the values; conditions: 30 µM

SMILES	Percent Effect [1] [%]	Percent Effect [2] [%]
CCOc1ccccc1C(CC(=O)Nc1ccc(C)cn1)NC(C)=O (stereo not drawn)	-0.122	14.7
CC(C)(C)c1n[nH]c(C2CN(C(=O)c3ccsc3)CCO2)n1 (stereo not drawn)	-2.97	7.5
c1cnn(CC2CN(c3ncnc4sccc34)CCO2)c1 (stereo not drawn)	2.38	-6.78
O=C(NCCC(=O)N1CCCC1)c1nn(-c2ccccc2F)cc1O	-3.29	-59.6
O=C(c1ccc[nH]1)N1C[C@H](OCc2cccnc2)[C@H]2COC[C@H]21	2.69	-6.45
NCCn1nc(C2CCN(Cc3ccc(Cl)c(Cl)c3)C2)c2nccnc21 (stereo not drawn)	-4	-105
COCc1cn([C@@H]2c3ccccc3C3(CCNCC3)[C@H]2O)nn1	3.45	8.95
Cc1noc(C(C)N2CCN(CCCN3CCCC3=O)CC2)n1 (stereo not drawn)	0.409	4.39
Cc1ccc(CC2CCCN2CC(=O)NCc2ccccn2)cc1 (stereo not drawn)	0.629	-4.96
COc1ccc(CNC(=O)Nc2cccnc2N2CCCC2)cc1O	0.235	10.6
COCCN1C[C@@H]2CN(c3ncccn3)C[C@@H]2C1=O	0.324	-15.3
O=C(CCOc1ccc(Cl)cc1)N1CCN(c2cnccn2)CC1	0.879	-12.7
CN(Cc1ccco1)C(=O)C1CSCN1C(=O)c1cccnc1 (stereo not drawn)	2.02	13.1
Cc1nnc(NCc2cccnc2N(C)C)c(C#N)c1C	0.728	0.124
CC(NC(=O)CSCC#N)c1cccc(NC(=O)c2ccccc2)c1 (stereo not drawn)	1.91	6.38
c1cc(C2CCCN2Cc2nnnn2C2CC2)cs1 (stereo not drawn)	-4.43	5.22
CCC(C)N(C)S(=O)(=O)c1ccc(CCNC(C)=O)s1 (stereo not drawn)	0.0557	-17
O=C(Cn1cc(-c2ccccc2)ncc1=O)Nc1nnc[nH]1	-0.342	6.34
Cc1ccc(NC(=O)Nc2cnc(N3CCN(C)CC3)nc2)c(Cl)c1	-3.19	-20.4
